Drawing on PubChem BioAssay, this text covers z-score and composite z-score for 5 molecules.

Assay [1] in a line: optical density shifts of acrAB sulA E. coli – strain DRC41, OD650, 48 h, E. coli filamentation inducer project, primary screen (AID 1152).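 Further: E. coli MC1000 strain DRC41 lacking acrAB efflux pump and sulA.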 The note with it: higher = more signal, called active from +8 up or from −8 down.
Assay [2] is described as follows: probe aLefty1 binding on compound microarray – biochemical, small-molecule microarray, 635/667 nm fluorescence, primary screen (AID 1153).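 Further: score merges spot fluorescence with signal-to-noise ratio from the scanned slide images.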 The note with it: higher = more signal.
A short description of assay [3]: plasmodial surface anion channel blockers, osmotic lysis – cell-based, P. falciparum Indochina, OD700, 1 h, primary screen (AID 1154). The note with it: P. falciparum Indochina infected RBC osmotic lysis, higher = more signal, called active from +8 up or from −8 down.
Assay [4] can be described thus: plasmodial surface anion channel blockers, osmotic lysis – cell-based, P. falciparum Indochina, OD700, 2 h, primary screen (AID 1155).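 Further: lysis reports solute entry through the parasite surface anion channel PSAC.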 The conditions noted are these: P. falciparum Indochina infected erythrocytes, higher = more signal, called active from +8 up or from −8 down.
The nature of assay [5]: changes in parasitized red cell lysis, either direction – P. falciparum Indochina, OD700, 3 h, PSAC antagonist project, primary screen (AID 1156). The note with it: P. falciparum-infected erythrocytes, osmotic lysis, higher = more signal, called active from +8 up or from −8 down.
Assay [6] can be described thus: plasmodial surface anion channel blockers, osmotic lysis – cell-based, P. falciparum Indochina, OD700, 18 h, primary screen (AID 1157). The conditions noted are these: P. falciparum Indochina infected erythrocytes, osmotic lysis OD700, 18 h; higher = more signal, called active from +8 up or from −8 down.
A short description of assay [7]: S6 kinase pathway phospho-S6 level changes – cell-based, A549, cytoblot, luminescence, serum-stimulated, primary screen (AID 1158).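 Further: serum-stimulated A549 lung adenocarcinoma cells; signal is phosphorylated S6 detected by cytoblot immunostaining with HRP secondary.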 The conditions noted are these: 5 h, higher = more signal.
Assay [8] addresses NADPH oxidase 2 (Homo sapiens) (UniProt P04839). Kind of assay: compounds shifting NOX2 Amplex Red fluorescence – cell-based, HEK293-NOX2, PMA-stimulated, NOX inhibitor project, primary screen (AID 1159). Further: test concentration not given here. The note with it: 45 min, higher = more signal, called active from +8 up or from −8 down.
The target of assay [9] is NADPH oxidase 4 (Homo sapiens) (UniProt Q9NPH5). Nature of the assay: compounds shifting NOX4 Amplex Red fluorescence – cell-based, HEK293-NOX4, tetracycline-induced, NOX inhibitor project, primary screen (AID 1160). The note with it: HEK293-NOX4, Amplex Red H2O2 fluorescence, 45 min; higher = more signal, called active from +8 up or from −8 down.
NADPH oxidase 4 (Homo sapiens), sequence (Q9NPH5 whole entry, looked up): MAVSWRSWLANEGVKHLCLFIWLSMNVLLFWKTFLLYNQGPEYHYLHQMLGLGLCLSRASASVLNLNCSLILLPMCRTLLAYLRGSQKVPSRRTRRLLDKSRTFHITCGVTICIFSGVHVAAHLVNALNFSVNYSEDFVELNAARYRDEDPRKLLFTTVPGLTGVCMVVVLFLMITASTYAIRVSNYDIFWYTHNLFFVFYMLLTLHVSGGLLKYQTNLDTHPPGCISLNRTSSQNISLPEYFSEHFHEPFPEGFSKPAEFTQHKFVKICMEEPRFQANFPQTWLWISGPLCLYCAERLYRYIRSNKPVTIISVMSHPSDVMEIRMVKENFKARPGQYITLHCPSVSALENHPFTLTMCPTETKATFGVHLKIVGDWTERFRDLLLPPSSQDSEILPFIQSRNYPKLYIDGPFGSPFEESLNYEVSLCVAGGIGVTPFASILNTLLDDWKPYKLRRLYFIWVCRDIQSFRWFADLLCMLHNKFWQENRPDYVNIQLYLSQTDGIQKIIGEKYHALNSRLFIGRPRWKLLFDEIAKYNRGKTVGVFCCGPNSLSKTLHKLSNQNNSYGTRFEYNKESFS
Assay [10] concerns the target NADPH oxidase 5 (Homo sapiens) (UniProt Q96PH1). Nature of the assay: compounds shifting NOX5 Amplex Red fluorescence – cell-based, HEK293-NOX5, NOX inhibitor project, primary screen (AID 1161). The conditions noted are these: HEK293-NOX5, ionomycin, 45 min, higher = more signal.
Assay [11] is described as follows: compound effects on lung adenocarcinoma cell viability – A549, calcein-AM fluorescence, 48 h, basal, profiling panel (AID 1162). Further: test concentration not given here. The note with it: higher = more signal.
Assay [12] is described as follows: compound effects on differentiated 3T3-L1 adipocyte viability – cell-based, 3T3-L1 adipocytes, calcein-AM fluorescence, 48 h, basal, profiling panel (AID 1163). Further: test concentration not given here. The conditions noted are these: 3T3-L1 adipocytes viability, higher = more signal.
A short description of assay [13]: compound effects on hepatocellular carcinoma cell viability – HepG2, calcein-AM fluorescence, 48 h, basal, profiling panel (AID 1164). Further: test concentration not given here. The note with it: higher = more signal.
The nature of assay [14]: compound effects on multiple myeloma cell viability – MM1S, calcein-AM fluorescence, 48 h, basal, profiling panel (AID 1165).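 Further: viability of MM1S multiple myeloma cells under basal unstimulated conditions; test concentration not given here.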 The note with it: higher = more signal.
Assay [15] can be described thus: calcein-AM signal in unstimulated myeloma cells – cell-based, calcein-AM fluorescence, 48 h, PK04 Diversity Set, profiling panel (AID 1166).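 Further: cells grown under basal conditions without added stimulus; test concentration not given here.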 The note with it: RPMI8226 myeloma viability, higher = more signal.
Assay [16] is described as follows: JC-1 mitochondrial signal, unstimulated HepG2 cells – cell-based, JC-1 fluorescence, 24 h, 100 nL compound, profiling panel (AID 1167). Further: test concentration not given here. The conditions noted are these: HepG2 mitochondrial potential, higher = more signal.
Assay [17] in a line: JC-1 mitochondrial signal, unstimulated adipocytes – cell-based, JC-1 fluorescence, 3T3-L1 adipocytes, 24 h, 100 nL compound, profiling panel (AID 1168). Further: test concentration not given here. The note with it: JC-1 mitochondrial fluorescence, higher = more signal, called active from +8 up or from −8 down.
Assay [18] is described as follows: JC-1 mitochondrial signal, unstimulated myeloma cells – cell-based, JC-1 fluorescence, RPMI8226, 24 h, 100 nL compound, profiling panel (AID 1169). Further: test concentration not given here. The conditions noted are these: JC-1 mitochondrial potential fluorescence, higher = more signal.
The nature of assay [19]: JC-1 mitochondrial signal, unstimulated MM1S myeloma – cell-based, JC-1 fluorescence, 24 h, 100 nL compound, profiling panel (AID 1170). Further: test concentration not given here. The note with it: MM1S mitochondrial potential, higher = more signal.
Assay [20] can be described thus: resazurin metabolic signal in A549 cells – cell-based, resazurin fluorescence, 24 h, PK04 Diversity Set, profiling panel (AID 1171). Further: test concentration not given here. The note with it: A549 viability, higher = more signal, called active from +8 up or from −8 down. A general note: The colour change of resazurin is a common sign of viable cells or microbes.

Active and inactive are the calls of the source.

NADPH oxidase 2 (Homo sapiens), sequence (P04839 whole entry, looked up): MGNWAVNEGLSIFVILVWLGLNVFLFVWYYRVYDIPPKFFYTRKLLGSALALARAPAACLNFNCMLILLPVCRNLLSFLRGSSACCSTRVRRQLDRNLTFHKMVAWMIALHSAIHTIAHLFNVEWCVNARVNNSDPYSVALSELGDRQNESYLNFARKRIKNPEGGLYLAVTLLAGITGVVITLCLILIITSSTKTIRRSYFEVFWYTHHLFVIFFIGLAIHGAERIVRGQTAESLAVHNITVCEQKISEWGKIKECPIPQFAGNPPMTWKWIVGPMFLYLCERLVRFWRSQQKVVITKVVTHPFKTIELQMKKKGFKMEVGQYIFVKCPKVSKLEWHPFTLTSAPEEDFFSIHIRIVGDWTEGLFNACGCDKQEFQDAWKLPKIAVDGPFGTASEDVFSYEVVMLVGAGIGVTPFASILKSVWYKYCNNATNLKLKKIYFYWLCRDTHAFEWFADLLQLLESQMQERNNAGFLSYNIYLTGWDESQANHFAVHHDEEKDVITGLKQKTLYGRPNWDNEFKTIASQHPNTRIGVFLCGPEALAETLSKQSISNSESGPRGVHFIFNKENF
NADPH oxidase 5 (Homo sapiens), sequence (Q96PH1 whole entry, looked up): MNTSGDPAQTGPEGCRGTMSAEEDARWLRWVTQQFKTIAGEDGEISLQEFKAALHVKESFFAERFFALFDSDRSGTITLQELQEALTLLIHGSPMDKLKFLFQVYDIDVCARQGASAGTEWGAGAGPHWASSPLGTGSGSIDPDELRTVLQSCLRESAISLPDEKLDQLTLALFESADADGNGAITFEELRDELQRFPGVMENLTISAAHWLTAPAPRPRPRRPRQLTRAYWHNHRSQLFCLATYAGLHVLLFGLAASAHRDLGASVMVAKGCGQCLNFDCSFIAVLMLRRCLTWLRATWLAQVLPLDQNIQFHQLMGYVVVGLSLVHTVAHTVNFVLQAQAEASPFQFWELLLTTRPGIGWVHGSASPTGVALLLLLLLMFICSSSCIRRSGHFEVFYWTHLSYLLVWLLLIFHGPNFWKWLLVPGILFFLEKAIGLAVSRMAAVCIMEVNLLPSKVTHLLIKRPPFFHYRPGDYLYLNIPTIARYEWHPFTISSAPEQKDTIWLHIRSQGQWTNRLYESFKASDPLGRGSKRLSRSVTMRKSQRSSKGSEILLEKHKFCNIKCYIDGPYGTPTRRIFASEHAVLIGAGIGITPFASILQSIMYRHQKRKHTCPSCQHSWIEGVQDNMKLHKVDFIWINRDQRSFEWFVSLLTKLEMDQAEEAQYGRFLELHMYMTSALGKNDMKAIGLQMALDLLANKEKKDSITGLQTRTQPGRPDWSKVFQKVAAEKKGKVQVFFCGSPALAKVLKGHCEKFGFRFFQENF

For the molecule `C=CC[C@@]1(C(=O)OC)N=C(c2ccc(OCCCO)cc2)O[C@@H]1c1ccccc1N=[N+]=[N-]`, the z-score in [1] was 0.0465 (inactive); in assay [3], 30.6 (active); in assay [4], 27.4 (active); in assay [5] it was 4.11 (inactive); in assay [6] it was 5.12 (inactive); in assay [7] it was 0.581. The z-score is -0.471 (inactive) in assay [8]; 1.43 (inactive) in assay [9]; -0.0237 in assay [10]; -1.28 in assay [11]; 1.02 in assay [12]; -0.361 in [13]. Besides, the z-score was -0.473 in [14]; -3.03 in assay [15]; 1 in assay [16]; 0.645 (inactive) in assay [17]; -0.983 in assay [18]; 0.0955 in assay [19]. For the same molecule, in assay [20], the z-score was -1 (inactive). This molecule also yielded a composite z-score in [2] of 0.398.
`C=CCNC(=O)[C@H]1[C@@H]2C(=O)O[C@@H](c3ccccc3)[C@@H](c3ccccc3)N2[C@@H](c2ccc(OCCO)cc2)[C@]12C(=O)Nc1ccc(C#CC3(O)CCCCCC3)cc12`: the z-score in [1] is 0.803 (inactive); in assay [3], 2.48 (inactive); in assay [4] it was 1.54 (inactive); in [5] it was -0.441 (inactive); in [6], 0.311 (inactive); in assay [7], 0.977. The z-score in [8] is 1.94 (inactive); in assay [9], 1.18 (inactive); in assay [10] it was 0.902; in assay [11] it was 1.17; in assay [12], 1.36; in assay [13], -0.0346. The z-score was -2.27 in assay [14]; -1.41 in assay [15]; -1.57 in assay [16]; 0.43 (inactive) in [17]; -0.819 in assay [18]; -0.535 in [19]. Moreover, the z-score in assay [20] was 1.31 (inactive). This molecule also registered a composite z-score in [2] of 0.523.
In the case of `O=C1C2C=CC(C(O)c3ccc([N+](=O)[O-])cc3)N(Nc3ccccc3F)C2C(=O)N1c1ccccc1` (stereo not given), the z-score was -1.36 (inactive) in [1]; 9.91 (active) in [3]; 0.885 (inactive) in [4]; 0.458 (inactive) in [5]; 0.586 (inactive) in [6]; -0.888 in [7]. The z-score is -2.54 (inactive) in assay [8]; -4.13 (inactive) in assay [9]; -3.11 in assay [10]; -0.353 in assay [11]; -0.923 in assay [12]; -1.16 in assay [13]. The z-score in assay [14] was 0.375; in assay [15], -0.958; in [16], -1.5; in assay [17] it was -2.27 (inactive); in assay [18], -0.268; in assay [19], -0.127. In addition, the z-score in [20] was -0.364 (inactive). The molecule also returned a composite z-score in assay [2] of 0.0625.
`COC(=O)[C@@]1(Cc2ccccc2)[C@H]2c3cc(C(=O)N(C)C)n(CCO)c3C[C@H]2CN1C(=O)c1ccccc1`: the z-score is -1.65 (inactive) in assay [1]; -0.469 (inactive) in assay [3]; 0.19 (inactive) in assay [4]; -0.0157 (inactive) in assay [5]; 0.57 (inactive) in [6]; -0.935 in assay [7]. Also, the z-score in [8] was 0.714 (inactive); in assay [9], 0.111 (inactive); in [10], -0.912; in [11], -1.33; in assay [12] it was 0.18; in assay [13], -0.28. For the same molecule, the z-score was -0.0531 in assay [14]; -1.99 in [15]; -0.92 in assay [16]; -2.92 (inactive) in assay [17]; 0.127 in assay [18]; -0.787 in [19]. Further, the z-score in [20] is -0.723 (inactive). Besides, in [2], the composite z-score turned out to be 0.188.
With `COC(=O)C1(Cc2ccccc2)C=C2C(=C(C)C(=O)C2C)CN1` (stereo not given), the z-score in assay [1] is -0.492 (inactive); in assay [3], 0.756 (inactive); in [4] it was -0.425 (inactive); in assay [5], -0.662 (inactive); in [6], -1.2 (inactive); in assay [7], 2.47. Besides, the z-score in assay [8] is 0.436 (inactive); in [9] it was -0.568 (inactive); in [10], -4; in [11], -0.865; in [12], 0.45; in assay [13] it was 0.159. For the same molecule, the z-score is 0.232 in assay [14]; 0.213 in [15]; -0.237 in assay [16]; -0.046 (inactive) in assay [17]; 0.151 in [18]; -0.762 in [19]. Besides, the z-score in assay [20] was -1.21 (inactive). In [2], this molecule came in with a composite z-score of 0.695.
